Dicer inh – inhibitors of Dicer pre-microRNA processing, primary screen, biochemical, cat-ELCCA, chemiluminescence; Endoribonuclease Dicer (Homo sapiens), Q9UPY3; cat-ELCCA pre-miR-21 Dicer processing; hits give high values; 6% of 47,000 active; AID 1347074, 2019; z-score at 25 µM; in the data active = z-score above about 3, passing the limit was not always enough;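 also: higher signal means more uncleaved substrate so more Dicer inhibition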
Target sequence (Q9UPY3 whole entry, looked up): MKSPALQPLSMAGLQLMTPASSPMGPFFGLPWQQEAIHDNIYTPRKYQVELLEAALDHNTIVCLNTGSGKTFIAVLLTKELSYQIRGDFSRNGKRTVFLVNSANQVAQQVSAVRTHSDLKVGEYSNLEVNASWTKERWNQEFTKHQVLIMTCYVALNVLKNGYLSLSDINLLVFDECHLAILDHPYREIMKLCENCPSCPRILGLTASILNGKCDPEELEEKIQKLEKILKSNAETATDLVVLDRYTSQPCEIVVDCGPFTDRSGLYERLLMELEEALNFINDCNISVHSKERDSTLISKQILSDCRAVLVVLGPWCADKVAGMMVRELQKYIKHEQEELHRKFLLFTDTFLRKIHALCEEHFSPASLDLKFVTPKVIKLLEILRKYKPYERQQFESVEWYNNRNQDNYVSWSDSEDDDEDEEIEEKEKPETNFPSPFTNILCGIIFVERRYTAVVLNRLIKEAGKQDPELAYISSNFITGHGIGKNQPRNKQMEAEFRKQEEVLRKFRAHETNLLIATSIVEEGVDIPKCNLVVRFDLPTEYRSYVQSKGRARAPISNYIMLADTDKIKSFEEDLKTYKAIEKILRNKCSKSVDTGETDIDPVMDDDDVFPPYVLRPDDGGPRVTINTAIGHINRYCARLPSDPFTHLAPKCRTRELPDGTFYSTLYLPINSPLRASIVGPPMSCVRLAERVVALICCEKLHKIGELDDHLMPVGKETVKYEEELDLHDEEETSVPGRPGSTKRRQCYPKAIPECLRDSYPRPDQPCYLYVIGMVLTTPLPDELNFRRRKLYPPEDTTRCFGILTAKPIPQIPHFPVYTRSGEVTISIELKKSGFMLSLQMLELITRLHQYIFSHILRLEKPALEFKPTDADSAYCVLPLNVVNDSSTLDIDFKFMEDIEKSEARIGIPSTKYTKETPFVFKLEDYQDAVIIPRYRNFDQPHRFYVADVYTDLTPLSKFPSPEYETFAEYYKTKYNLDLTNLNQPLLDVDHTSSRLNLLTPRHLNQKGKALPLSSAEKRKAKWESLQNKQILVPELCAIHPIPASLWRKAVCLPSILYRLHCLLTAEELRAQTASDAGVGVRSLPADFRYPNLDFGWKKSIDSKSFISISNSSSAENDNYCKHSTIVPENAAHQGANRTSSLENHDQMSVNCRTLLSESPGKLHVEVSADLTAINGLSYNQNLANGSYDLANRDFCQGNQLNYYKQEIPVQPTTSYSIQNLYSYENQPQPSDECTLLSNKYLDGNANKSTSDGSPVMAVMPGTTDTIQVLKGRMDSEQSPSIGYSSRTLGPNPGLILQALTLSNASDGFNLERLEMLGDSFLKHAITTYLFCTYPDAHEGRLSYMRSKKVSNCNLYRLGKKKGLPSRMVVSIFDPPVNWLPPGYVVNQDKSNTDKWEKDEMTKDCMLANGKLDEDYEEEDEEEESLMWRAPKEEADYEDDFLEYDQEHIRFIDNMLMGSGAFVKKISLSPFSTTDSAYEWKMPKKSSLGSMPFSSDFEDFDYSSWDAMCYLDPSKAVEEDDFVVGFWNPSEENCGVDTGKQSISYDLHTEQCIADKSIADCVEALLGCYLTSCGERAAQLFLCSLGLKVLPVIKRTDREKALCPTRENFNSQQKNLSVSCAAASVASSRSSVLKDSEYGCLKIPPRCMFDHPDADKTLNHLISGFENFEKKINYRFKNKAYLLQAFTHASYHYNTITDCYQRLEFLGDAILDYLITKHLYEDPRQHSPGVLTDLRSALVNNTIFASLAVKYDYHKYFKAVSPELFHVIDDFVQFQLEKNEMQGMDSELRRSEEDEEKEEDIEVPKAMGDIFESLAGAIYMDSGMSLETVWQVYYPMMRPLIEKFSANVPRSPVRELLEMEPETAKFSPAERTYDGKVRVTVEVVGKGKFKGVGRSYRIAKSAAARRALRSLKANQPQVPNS
Large screens that a line does not name were inactive. This is one part of a sample in which hits are shown more often than they occur.

Cc1ccc(-c2noc(CSc3nnc(C)n3-c3ccccc3)n2)cc1	none
Nc1ccc(-c2nc3c(Cl)c(N)ccc3[nH]2)cc1	Dicer inh 3.4
CCOc1ccc(C2Nc3ccccc3-c3cc(C)nn32)cc1 (centres undefined)	Dicer inh 3.2
CC(Cc1c[nH]c2ccccc12)NC(=O)c1ccco1 (centres undefined)	none
CCNC(=O)C(C)NC(=O)OC(C)(C)C (centres undefined)	none
C=CCOC(=O)C(CC(=O)O)NC(=O)OCC1c2ccccc2-c2ccccc21 (centres undefined)	none
COC(=O)C1(C(=O)OC)C2C3C4CC5C6C4C2C6C1C53 (centres undefined)	Dicer inh 5.44
O=C1C2ON(c3ccccc3)C(c3ccco3)C2C(=O)N1Cc1ccccc1 (centres undefined)	Dicer inh 4.1
O=C(COc1ncnc2cc(Cl)ccc12)Nc1ccc(Cl)cc1	none
Cc1cccc(C)c1OCC(O)Cn1c(C)[n+](C)c2ccccc21 (centres undefined)	none
CCOC(=O)C1=C(C)Nc2nc3ccccc3n2C1c1cccc(C)c1 (centres undefined)	none
CN(C)c1ccc(C(O)C(=O)c2cccs2)cc1 (centres undefined)	none
O=C(CC(Sc1ccc(Cl)cc1)c1ccc(Cl)cc1)c1ccccc1 (centres undefined)	none
O=C(c1cccs1)N1CCCN(CC(O)COc2ccc(Cl)c(Cl)c2)CC1 (centres undefined)	none
N#Cc1cnc(SCc2ccc(Cl)cc2)nc1N	none
CC1(C)CC(=O)C2=C(C1)Nc1ccc3ccccc3c1C2c1ccc2c(c1)OCO2 (centres undefined)	none
CCCn1c(NCc2cc(C)ccc2O)nc2ccccc21	none
O=c1[nH]nc(Sc2cc(C(F)(F)F)ccn2)n1-c1ccccc1C(F)(F)F	none
C[C@H]1c2cccc(O)c2C(O)=C2C(=O)[C@]3(O)C(O)=C(C(N)=O)C(=O)[C@@H](N(C)C)[C@@H]3[C@@H](O)[C@@H]21	none
O=c1[nH]c2c(cnn2-c2ccccc2)c(=O)n1-c1ccc(Cl)c(Cl)c1	none
CCOCCOC(=O)C1=C(C)NC2=C(C(=O)CC(C)(C)C2)C1c1ccc(CC)cc1 (centres undefined)	none
Cc1[nH]nc(SCC(=O)O)c1[N+](=O)[O-]	none
CCc1ccc(C2CC(c3cccc(C)c3)n3nc(N)nc3N2)cc1 (centres undefined)	none
O=C(CCCN1CCN(c2ccccn2)CC1)c1ccc(F)cc1	none
CSc1ccc(/C=C2\C(=O)N(C)N=C2C)s1	none
CN(C)c1ccc(C=Nc2ccc(C(=O)O)c(O)c2)cc1	none
O=C1/C(=C/c2cccs2)CCCc2ccccc21	none
COc1ccc(NS(=O)(=O)c2ccc3c4c(cccc24)C(=O)N3)cc1	none
Cc1cc(NC(=O)CSc2nc(-c3ccccc3)c(C#N)c(=O)[nH]2)no1	none
O=C(Cn1c(NCCO)nc2ccccc21)c1ccc(Cl)cc1	none
CN(CCc1ccccn1)Cc1ccccc1F	none
CCn1c2ccccc2c2cc(CN3CCC(N4CCCCC4)CC3)ccc21	none
O=C1CSC(=Nc2ccccc2F)N1c1ccccc1F	none
Cc1oc(-c2ccc(Cl)cc2)cc1COC(=O)Nc1ccc(Cl)cc1	none
O=C(O)c1ccc(N2C(=O)CC(N3CCOCC3)C2=O)cc1 (centres undefined)	none
O=[N+]([O-])c1ccc2c(c1)ncn2-c1ccccc1	none
COc1cc2c(cc1OC)C(C)N(S(=O)(=O)c1ccc(Cl)cc1)CC2 (centres undefined)	none
CCOC(=O)C1(C)C=C(Nc2ccc(OC)cc2)C(=O)N1c1ccc(OC)cc1 (centres undefined)	none
O=C1C2ON(c3ccccc3)C(c3ccc(F)cc3)C2C(=O)N1Cc1ccccc1 (centres undefined)	none
COc1ccc(-c2cc3ccccc3c(=O)o2)cc1	none
CCOc1cccc(C2Nc3c(C)cccc3-c3cc(C)nn32)c1O (centres undefined)	none
Cc1ccc2c(c1)C(O)(CC(=O)c1ccc3c(c1)CCCC3)C(=O)N2 (centres undefined)	none
CCCCN1C(=O)C2(/C(=C(/O)c3ccc(C)cc3)C(=O)C(=O)N2CCCOC)c2ccccc21 (centres undefined)	Dicer inh 5.1
CC(=O)NC(Nc1ccc(F)c(Cl)c1)(C(F)(F)F)C(F)(F)F	none
CCOC(=O)c1sc(CS(=O)(=O)c2ccccn2)nc1C	none
O=C(NC(=S)NCCc1ccccn1)c1ccccc1	Dicer inh 3.07
CN1CCc2c(sc3nc(SCC(=O)c4ccccc4)nc(SCC(=O)c4ccccc4)c23)C1	none
Cc1ccc(/C(O)=C2/C(=O)C(=O)N(CC(C)O)C2c2ccccn2)cc1 (centres undefined)	none
CCOc1ccc(Nc2ncnc3c2ncn3-c2ccc(OCC)cc2)cc1	none
Cc1[nH][nH]c(=O)c1C(c1cccc(O)c1)c1c(C)[nH][nH]c1=O	none
Cc1nn(-c2c(Cl)cc(C(F)(F)F)cc2Cl)c(C)c1C(N)=O	none
COc1cccc(CN2CCN(Cc3c[nH]c4ccccc34)CC2)c1OC	Dicer inh 3.35
COc1ccccc1/C=C/c1ccccc1OC	none
CC(C)N(Cc1ccccc1)C(=O)c1c(F)cccc1Cl	none
CCN(CC)Cc1cc(C(C)C)c(O)c(C(C)C)c1	Dicer inh 4.1
Fc1ccc(Cc2cnc(Nc3ccc(F)cc3)s2)cc1	none
O=C1/C(=C/c2ccsc2)CC/C1=C\c1cccs1	none
COc1ccc(S(=O)(=O)NCCO)cc1C(=O)O	none
O=[N+]([O-])c1ccc(-c2cn3nc(C(F)(F)F)sc3n2)cc1	none
Cc1cc(C)nc(NS(=O)(=O)c2ccc(NCc3cc(Br)ccc3O)cc2)n1	none
CCOC(=O)C1CCN(C(=O)c2cncc(-c3cccs3)c2)CC1	none
CCOC(=O)c1cc2nc3sccn3c2s1	none
CCCOCCOC(=O)C1=C(C)NC2=C(C(=O)CC(C)(C)C2)C1c1ccsc1 (centres undefined)	Dicer inh 5.08
O=C(CN1CCCCC1)N1c2ccccc2Sc2ccccc21	none
O=c1c(-c2ccc(O)cc2)coc2cc(O)cc(O)c12	none
Cc1ccc(S(=O)(=O)N2CCN(C(=O)CSc3nnc(N)s3)C2)cc1	none
C/C=C(\C)c1nc2c(Br)cc(Br)cc2c(=O)o1	none
Cc1cc2c(cc1C)CSC(c1ccccc1Cl)SC2	none
N#Cc1cccnc1N1CCN(C(=O)Nc2ccc(OC(F)(F)F)cc2)CC1	Dicer inh 3.13
O=C(Nc1ccccn1)c1cccc(C(=O)Nc2ccccn2)n1	Dicer inh 3.5
CCN(CC)CCn1c(NCc2ccccc2O)nc2ccccc21	Dicer inh 6.1
CN(C)c1ccc(O)c2c1CC1CC3[C@@H](N(C)C)C(=O)C(C(N)=O)=C(O)[C@]3(O)C(=O)C1=C2O (some centres undefined)	Dicer inh 6.09
CN(C(=O)CCCN1C(=O)c2cccc3cccc(c23)C1=O)c1ccccc1	none
Cc1cc(F)ccc1S(=O)(=O)N(C(=O)c1ccncc1)c1ccc2oc(=O)sc2c1	Dicer inh 6.54
COc1cccc(C2Nc3ccccc3NC3=C2C(=O)CC(c2cccs2)C3)c1 (centres undefined)	Dicer inh 3.4
O=C1CCCC2=C1C(c1ccc3c(c1)OCO3)n1nc(-c3cccc(Cl)c3)nc1N2 (centres undefined)	Dicer inh 4.1
Cc1ccc(C2Nn3c(C)nnc3SC2C(=O)Nc2ccc(Br)cc2F)cc1 (centres undefined)	none
CS/C(=C(/C#N)S(=O)(=O)C(C)C)N1CCCCC1	Dicer inh 4.2

Assay outcomes as filed in PubChem BioAssay.
